# Bioassay records from PubChem.
# MazF activator = increases E. coli MazEF RNase cleavage of RNA; 350,000 compounds, 0.32% hits; FAM/BHQ RNA-DNA oligo cleavage fluorescence, 5 h; activation, % at 20 µM; P0AE70; in the data active means activation above about 50%
# Target sequence (P0AE70 whole entry, looked up): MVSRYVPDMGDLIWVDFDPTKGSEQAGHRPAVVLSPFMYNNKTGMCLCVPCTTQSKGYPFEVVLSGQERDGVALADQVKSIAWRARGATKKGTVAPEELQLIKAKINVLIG
# GDH-TPI inh = counter-screen for M. tuberculosis FBA inhibitors: GDH-TPI coupled enzymes; AID 588335; 360,000 compounds, 1.2% hits; GDH-TPI coupled enzyme counterscreen, NADH absorbance; inhibition, % at 4.8 µM
# FBA Mtb inh = Mtb fructose-bisphosphate aldolase inhibition; P9WQA3; purified M. tuberculosis FBA, fluorescence read-out; inhibition, % at 1 µM; 360,000 compounds, 2.3% hits; in the data active means inhibition above about 27%
# Mtb bLac sens = beta-lactam sensitization of Mtb H37Rv | AID 434955 | M. tuberculosis H37Rv growth with meropenem, percent inhibition | 330,000 compounds, 0.27% hits | inhibition, % at 25 µM; call rule not given here;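 further: growth measured after seven days incubation then overnight dye step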
# CCHF vOTU inh = CCHFV vOTU protease inhibition. Pep-AMC fluorescence. inhibition, % at 11.5 µM. 370,000 compounds, 0.55% hits
# Hits are given with their value; 0 = inactive; - = not tested or not shown; + = active, no number. A selection: hits, their analogues and other compounds. The true share with any hit is near 4%. Unless noted, no stated cut-off is given here; in the data, active means inhibition above about 30%; inactive means the rest.
SMILES,MazF activator,GDH-TPI inh,FBA Mtb inh,Mtb bLac sens,CCHF vOTU inh
C=CCN=C1NC(c2ccccc2C(F)(F)F)C(C(=O)OC)=C(C)N1Cc1ccc(C(F)(F)F)cc1 (centres undefined),-,-,-,-,0
N#Cc1c(C(F)(F)F)cc(-c2cccs2)nc1SC(C(=O)O)c1ccccc1 (centres undefined),0,0,0,0,0
C/C(CC(C)C)=N\NS(=O)(=O)c1ccc(C)c([N+](=O)[O-])c1,68.4,0,0,0,0
O=C(Nc1nnc(SCc2ccc(Cl)cc2)s1)c1ccco1,0,32.1,0,0,0
COC(=O)[C@]12C[C@H](CC(=O)NCc3cccc(C(F)(F)F)c3)C(=O)N(CCc3ccc(OC)c(OC)c3)C1=C[C@H](COCc1ccccc1)O[C@@H]2C,-,-,-,-,0
O=C(CCS(=O)(=O)c1ccccc1)Nc1ccc(F)cc1Cl,-,-,-,-,0
C#CCOc1c(/C=C\c2nc(O)c([N+](=O)[O-])c(=O)[nH]2)cc(Br)cc1OC,0,49,0,0,0
COc1ccc(/C=C/C(=O)Nc2cccnc2Cl)cc1,0,31,0,0,0
CCCCC(=O)Nc1ccc(C(=O)NNC(=O)c2ccco2)cc1,0,0,0,0,0
CS(=O)(=O)c1ccc2nc(NC(=O)c3ccc(=O)[nH]c3)sc2c1,0,83,0,0,0
COCCCn1c(=O)/c(=C\c2cccc(OC)c2OC)s/c1=C(/C#N)C(=O)Nc1ccc(C(=O)O)cc1,0,40,0,-,0
O=C(N/N=C/c1ccc(O)cc1)c1cccc(N/N=C/c2ccc(O)cc2)c1,0,36.9,0,0,0
CCOC(=O)Cn1cc(CN2C(C(=O)OC)CN(C3CCCC3)CCS2(=O)=O)nn1 (centres undefined),-,-,-,-,0
C[C@@H]1OC(C2CCCCC2)N(C)[C@H]2C[C@H]3c4cc(-c5ccc6c(c5)OCO6)ccc4CCN3C[C@@H]12 (some centres undefined),-,-,-,-,0
O=C(N[C@@H](Cc1cccnc1)C(=O)N1CCC[C@H]1C(=O)NCCc1ccccc1Cl)c1cccs1,-,-,-,-,0
O=[N+]([O-])c1ccc(N2CCN(c3ccc(F)cc3)CC2)cc1,0,0,0,0,0
COC(=O)C1CN(C2CCCC2)CCS(=O)(=O)N1Cc1cn(Cc2ccccc2)nn1 (centres undefined),-,-,-,-,0
CNC(=O)COC(=O)c1ccc(-c2nc3ccccc3s2)s1,0,57,0,0,0
O=C(c1cccc(F)c1F)N1CCCC(c2nc(-c3cccs3)no2)C1 (centres undefined),-,-,-,-,0
O=C(NCC1COCCO1)C1CCN(S(=O)(=O)c2ccc(Br)s2)CC1 (centres undefined),-,-,-,-,0
COc1ccc(N2C(=O)c3ccccc3NC2c2ccc(OC)c(COc3ccccn3)c2)cc1 (centres undefined),0,0,0,0,0
O=C(c1ccco1)N1CCN(c2ccc([N+](=O)[O-])cn2)CC1,0,30.7,0,0,0
O=C(NC(=S)NNC(=O)c1ccccc1O)c1ccco1,0,31,0,0,0
CC(=O)c1ccc(Nc2nc(C(N)C3CCCCC3)cs2)cc1 (centres undefined),-,34,0,-,0
Cc1c(O)c(CN2CCCC2)cc2c3c(c(=O)oc12)CCC3,0,0,198,0,0
SMILES,MazF activator,GDH-TPI inh,FBA Mtb inh,Mtb bLac sens,CCHF vOTU inh
c1ccc(-c2ccc(C3=Nn4c(nnc4-c4ccccn4)SC3)cc2)cc1,-,-,-,-,0
N#Cc1c(N)c(C#N)c(-c2ccc3c(c2)OCO3)c2c1CCCC2,0,41,0,0,0
Cc1c(C)c2ccc(OCC(=O)N3CCC[C@@H]3C(=O)O)c(C)c2oc1=O,0,0,129,0,0
COC(=O)c1cc2cc(OC)ccc2n1C,0,0,0,0,0
Cc1c(CC(=O)N2CCC(C(=O)O)CC2)c(=O)oc2cc3c(cc12)CCC1(CCCCC1)O3,0,41.2,+,0,0
Cc1ccc(NC2=C/C(=N/S(=O)(=O)c3cccs3)c3ccccc3C2=O)cc1C,0,0,0,0,0
Cc1c(OCC(=O)NCCN2CCOCC2)ccc2c1oc(=O)c1ccccc12,0,0,124,0,0
CCOc1ccc(NC(=O)CSc2nc(=O)n(CCCN3CCOCC3)c3c2CCC3)cc1,0,0,0,0,0
COC(=O)c1ccccc1NC(=O)CN(c1c(C)cccc1C)S(C)(=O)=O,0,0,0,0,0
C=CCn1c(O)c(N=NC(=O)C(O)c2ccccc2)c2ccccc21 (centres undefined),0,39,0,0,0
CCOC(=O)C1CCN(C2=C(NS(=O)(=O)c3ccc(Cl)cc3)C(=O)c3ccccc3C2=O)CC1,0,0,129,0,0
CC(=O)Nc1ccc(S(=O)(=O)N2C(C)CCCC2C)cc1 (centres undefined),0,0,0,0,0
CCCCN1CC[C@H]2C=CC[C@@H](C(=O)N3CCOCC3)[C@H]2C1=O,0,0,0,0,0
Cc1cncc(NCc2ccc3c(c2)OCO3)n1,-,0,0,-,0
Cc1ccc(NC(=O)c2ncn(CCCN3CCN(Cc4cccc5ccccc45)CC3)n2)cc1C,0,0,0,-,0
CCCC#C/C(CCC)=C1\c2ccccc2C(=O)N1c1ccccc1,-,-,-,-,0
